Measured values as given in the supplement of paper PMC11417369.
In all, about 25,000 sequences were measured (“ln(normalized median fluorescence intensity)”: median about 9.3, highest 2% from about 10 on). For the sample, the highest values were picked, then their nearest neighbours and some sequences at random.

Test system: PF3D7_0420300 AP2 domain 1 (GST-tagged)
Experiment: gcPBM binding intensity (ln(normalized median fluorescence intensity)); higher = stronger DNA binding
Method in brief: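 GST-fused DNA-binding domains of P. falciparum, expressed in E. coli, were applied at about 25 μg on average for 1 h to an Agilent 4 × 180k array of primer-extended double-stranded 36-bp intergenic genomic probes and negative controls. Binding intensity is the highest Masliner-normalised natural-log median intensity across replicate spots of either probe orientation, measured with Alexa488 anti-GST antibody and a 488 nm scan.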

| Sequence | gcPBM binding intensity (ln) |
| --- | --- |
| GTACATAGGTATAGCACACACAAATGTAGGTATTTT [CACACA_site4049] | 9.65 |
| CATAAATACAGATATACACACATATATATATATATA [CACACA_site4528] | 9.45 |
| TCAAAAGAAATAAAAACATGCATAAAAGTAAAAATA [TGCATGCA_site832] | 9.33 |
| CTCTTGTCATTTTGCACACACACATGGATAGGTTAT [CACACA_site5655] | 10.2 |
| ATTTTTGTAAATACATGTACATATATATGCATATCC [XGTACX_site6353] | 9.49 |
| CCATAAAAAGGATACACACACACACCGACATATATA [CACACA_site4653] | 10.2 |
| TACATACATACATACACACACACATATAAATACATA [CACACA_site4626] | 10.2 |
| CAAGAAAAGAAACACACACACATATATATATATATA [CACACA_site3881] | 9.87 |
| AAAGACGTTTATAAATGTACATACACTTTAAAAGTT [XGTACX_site8753] | 9.08 |
| ACATATTATAGGAATACACACAAAAACTTATCGGTA [CACACA_site7587] | 9.87 |
| TTTTTTTTTTTTAATTAACACACATAAATATATATA [CACACA_site9077] | 9.11 |
| AAAAAAAAAAAAAACACACACACACCCAAATACATA [CACACA_site708] | 9.87 |
| TTTTTTATATATGTGTGTGTGTGTGTGTCAAGTTTA [GTGCAC_negctrl_site460] | 10.3 |
| AGATATAAGAAAAGCACACACACACCCAAAAAAAAA [CACACA_site2826] | 10.2 |
| CATAATACAGATAACACACACAATTATACATAAAAT [CACACA_site5742] | 10 |
| TATATACATATATACACACACATATATATATATATA [CACACA_site2805] | 9.6 |
| ATAAAATACATATAAACACACATATAAACCGACATA [CACACA_site2477] | 10 |
| ATGGATTATACGTGCACACATATATACCAATAAATA [CACACA_site4524] | 9.43 |
| TTCATTCTATAAAACACACAAATATTTTTGTATCCC [CACACA_site6458] | 9.2 |
| AAAATAAAATAAAATACACACATACATACATACAAA [CACACA_site5366] | 9.95 |
| AATATATACATACATACATGCACATATATATATATA [TGCATGCA_site393] | 9.36 |
| AAAAAAAAAAAACACACACACACACCGACACATACA [CACACA_site5576] | 10.2 |
| TTGTGTTTTATTATTTTATTATTACTATTATAATGT [GTGCAC_negctrl_site484] | 9.62 |

| Sequence | gcPBM binding intensity (ln) |
| --- | --- |
| GTAAAAAAATAGCACACACACAAAAACACGCACAAA [CACACA_site6723] | 10.2 |
| AAAAAATATAAAAAAACACACAAAAAAAAAAAAAAA [CACACA_site1382] | 9.4 |
| TATATATAAAAACACACACACACACCCTATAATTAT [CACACA_site4063] | 10.3 |
| TAATATATGTATTGCACACCTATAACCATTATTTCT [CACACA_site1498] | 9.51 |
| TATAACATAGGACACACACACATACATACACAAAAA [CACACA_site5062] | 10.2 |
| AATGGAAAAATAGGCACACACACATATATACATATA [CACACA_site1298] | 10.2 |
| TATATATATATGTGTAGTACAACAAATATGAAAAAT [XGTACX_site4059] | 9.54 |
| TAATATACTTAATACACACACGAATATTTATAAATA [CACACA_site6675] | 9.73 |
| ACATGTAAATTTACATGTACATGTAACACTTAATAT [XGTACX_site4575] | 9.39 |
| AAAAAAAAAAAAAACACACACATACAGACAAAAATG [CACACA_site83] | 10.1 |
| TACAGATAAAAGTACACACACACACCGATATATATA [CACACA_site4675] | 10.2 |
| ATTTATGAAAAATGTACACACATCAAATGCTTATAT [CACACA_site4068] | 9.42 |
| GGTGTATGTTAAAGGAGTACATATATATATATATAT [XGTACX_site7727] | 9.3 |
| AAGTAAAAAAATAGCACACACACAAAAACACAGACA [CACACA_site4839] | 10.2 |
| ATTAATATTTAGACTTGTACATATATAATATATGTC [XGTACX_site3766] | 9.2 |
| AGATATTTATTGAGTGCATGTTATAAAGGGAAAAAA [TGCATGCA_site88] | 9.32 |
| TATGCAAGGAACCACACACACACACCCAAATGTATA [CACACA_site750] | 10.1 |
| TAAAATATGGAAATCACACATTTATTAAAATATATA [CACACA_site4623] | 9.13 |
| AATAAAAAGGAACACACACACACACCGATATATATA [CACACA_site5895] | 10.2 |
| TATATATTATTTAAAACACACAAAAAAAAAAATTAT [CACACA_site89] | 9.59 |
| AAAAAAAACGAACACACACACATTCAATATAAAACA [CACACA_site6170] | 10.2 |
| AAACAAATAAAATTTATTAAAAAGGTCATATTATTA [CACACA_negctrl_site85] | 9.12 |
| AAAAAAAAAAGACACACACACATATTTATTTATATA [CACACA_site6484] | 9.93 |

| Sequence | gcPBM binding intensity (ln) |
| --- | --- |
| TATATATATAAATACACACACACACCGATATATATA [CACACA_site5408] | 10.1 |
| CACCCCCACAGACACACACACACACCCATATATATA [CACACA_site364] | 10.3 |
| AAAAAAATGAAACACACACACACATATATATATATA [CACACA_site1043] | 9.93 |
| AATACATACACAAATACACACACAAATACATACACA [CACACA_site8134] | 10.1 |
| ATAATATATAAACACACACACATATATAAATACATT [CACACA_site4466] | 10.1 |
| TAATAATAGAAACACACACACATAGACATATATATA [CACACA_site1307] | 10.1 |
| AATTCTTTCATATATTGTACGTATTCCCATAAAATA [XGTACX_site5923] | 9.36 |
| ATAAATATAGGACACACACACATATTATATATATAT [CACACA_site5658] | 10.1 |
| TACACGCATGGACACACACACACACCCATATATATA [CACACA_site4522] | 10.2 |
| TCATAGTAGAAACACACACACACACCCATATATATA [CACACA_site1737] | 10.2 |
| GGACAACAAACAAACACACACAAAAAAAAAATAAAA [CACACA_site3791] | 9.84 |
| ATAACATATATATATACACACACATATATATATGAA [CACACA_site7983] | 9.79 |
| TATAAAATATAAATAAATAAATAAATATATATATAT [TGCATGCA_negctrl_site448] | 9.11 |
| AAAAAAAAAAAAAAATGTACATATATATATATATTA [XGTACX_site7330] | 8.98 |
| AGAATAAAAAGGAACACACACACACCCATATATATA [CACACA_site3590] | 10.1 |
| ACTTTATATTTTGAACGTACAAAAAAAAAATTATGT [XGTACX_site5588] | 9.04 |
| AACGCACGAGGACACACACACATATTTATATTTATA [CACACA_site6608] | 9.87 |
| TTATAAAAAAAAATAACACACAGACATAAGAATAAA [CACACA_site9383] | 9.95 |
| TTCTTACATGAGTGTACACACTTTTTTTCAGAAAAT [CACACA_site4215] | 9.19 |
| AATCTAATATAATGCACACATAAAAAAAAATCAAAC [CACACA_site3633] | 9.8 |
| TACCTATACCTATACACACACACACGGAAATAAATA [CACACA_site6750] | 10.3 |
| AAAAAGAAAATATATACACACCAAAAAAAAAAAAAA [CACACA_site5698] | 9.46 |
| ATTATATTATATTATACATGCATAATATTATATAAA [TGCATGCA_site647] | 9.17 |

| Sequence | gcPBM binding intensity (ln) |
| --- | --- |
| TTAGGCAAGGCGGGGGGTACGTTTTTATATAATTAT [XGTACX_site8029] | 10.6 |
| CGCGCACCCAGACACACACACACACCGATATATATA [CACACA_site8687] | 10.2 |
| CAACATTTGAGACACACACACATACAAACAAACAAA [CACACA_site7538] | 10 |
| AATCACCAAATATGTACACACCTTAACATGTTTATA [CACACA_site5180] | 9.64 |
| TATTTATTAAAACACACACACACACCCACAAAATAA [CACACA_site241] | 10.1 |
| TGTAGTCTGGAGAAAAGTACATAGTATCTGGTAGCT [XGTACX_site2031] | 9.32 |
| AAAAATTCAATAGGACGTACTAAAACATTCATTAAT [XGTACX_site1712] | 9.34 |
| AATATAAATAAAAACACACACACACCCATATATATA [CACACA_site2267] | 10.1 |
| AATTTTATATATATATGTACATATTTATATGCTTAT [XGTACX_site8180] | 9.4 |
| GATACCTATAGACACACACACATACCTATATACATA [CACACA_site7586] | 10.1 |
| TACAGACATAGACACACACACACGCATAAAAAAAAA [CACACA_site6820] | 10.1 |
| TTTCTTTTTTTTTTTATTTACCTGAATTATGTATTA [TGCATGCA_negctrl_site345] | 9.24 |
| TAATAAATAAATGACACACACACACGCAAAAAAAAA [CACACA_site7275] | 10.1 |
| AAAAAAAAAAGACACACACACACACTAATACATACA [CACACA_site6473] | 10.2 |
| GATATATAAATAAATACACACATAAAATAGAAATAT [CACACA_site6881] | 9.93 |
| TATATAGTAATATATACACACACTTGTCTTGTAAAA [CACACA_site990] | 9.56 |
| ATAATGAAAACAAGCACACATACATAAAATAAAATA [CACACA_site3257] | 9.86 |
| TAAATAAATAAAAAAACACACATATATATATATATA [CACACA_site4029] | 9.51 |
| TTTATTTTATCATTTGCACACGCACCCAGACATAAA [CACACA_site4347] | 9.39 |
| AACACGCACAGACACACACACAAAAATGATTAAAAA [CACACA_site7195] | 9.67 |
